# Reference: PubChem BioAssay (NCATS)
# Records with an inconclusive call do not appear. A call without a number means that no potency is given here. Calls of active or inactive are those of the source. Unless noted, calls come from the whole dose curve; as a rule, active = well fitted curve in the direction sought with a large enough effect; inconclusive = small, poorly fitted or top-dose-only effect, or another doubt; inactive = no such curve, though single readings can be large; an effect the other way counts as inactive or inconclusive.
# What was measured:
# [1] = target: Rap guanine nucleotide exchange factor 3 (Homo sapiens) (UniProt O95398); experiment: Confirmatory qHTS for antagonist of cAMP-regulated guanine nucleotide exchange factor 3 (EPAC1) (AID 1645880); note: nearly all actives have a fitted effect of over 55% in size
# Summary of the method: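 Released BODIPY-GDP fluoresces less than Rap1-bound BODIPY-GDP; the signal is followed at 480/540 nm at 5-min intervals over 30 min, after 5 min at room temperature. Reactions contain 100 nM EPAC1, 250 nM RAP1B-BODIPY-GDP and 50 uM GDP; results are normalized to ATA and DMSO.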
# [2] = target: Rap guanine nucleotide exchange factor 3 (Homo sapiens) (UniProt O95398); experiment: Confirmatory qHTS for agonist of cAMP-regulated guanine nucleotide exchange factor 3 (EPAC1) (AID 1645881);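 note: EPAC1 catalysed release of BODIPY-GDP from Rap1B seen as fluorescence loss; nearly all actives have a fitted effect of over 75% in size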
# [3] = target: Rap guanine nucleotide exchange factor 4 (Homo sapiens) (UniProt Q8WZA2); experiment: Confirmatory qHTS for agonist of cAMP-regulated guanine nucleotide exchange factor 4 (EPAC2) (AID 1645884);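 note: nucleotide exchange releases bodipy-GDP from Rap1 and this lowers its fluorescence; nearly all actives have a fitted effect of over 65% in size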
# [4] = NCATS anti-infectives library activity on HEK293 viability as a counter-qHTS vs the C. elegans viability qHTS (AID 1745854);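 note: HEK293 cells exposed to compounds for 24 hr before the viability read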
# Summary of the method: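 Compound titrations (final up to 41.7 uM) were incubated with HEK293 cells for 24 hr at 37C under 5% CO2. Viable cells were quantified with CellTiter-Glo after 10 min at ambient temperature.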
# [5] = target: Rap guanine nucleotide exchange factor 4 (Homo sapiens) (UniProt Q8WZA2); experiment: Confirmatory qHTS for antagonist of cAMP-regulated guanine nucleotide exchange factor 4 (EPAC2) (AID 1645885); note: nearly all actives have a fitted effect of over 25% in size
# [6] = Viability counterscreen for antagonist of constitutive androstane receptor (CAR) against the NCATS DSHEA and TCM libraries (AID 1794837);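 note: compound exposure lasted 24 h before viability reading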
# Summary of the method: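 HepG2-CYP2B6-hCAR cells (2,500/well) were allowed to attach for 5 h, then exposed to compounds with 48 uM CITCO for 24 h at 37C. Viability was read by CellTiter-Fluor fluorescence after 1 h.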
# [7] = Primary qHTS for inhibitors of nuclear receptor binding SET domain protein 2 (NSD2) in an isogenic RCH-ACV NSD2 p.E1099K mutant (9B) (AID 1645876); note: nearly all actives have a fitted effect of over 70% in size
# [8] = Primary qHTS for inhibitors of nuclear receptor binding SET domain protein 2 (NSD2) in an RCH-ACV wild type WT cells (2C) (AID 1645877); note: nearly all actives have a fitted effect of over 70% in size
# [9] = NCATS anti-infectives library activity on the primary C. elegans qHTS viability assay (AID 1745855; calls by dose curve; note: potency is the fitted concentration of half-maximal effect)
# Summary of the method: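 Titration-based screen in worms: eggs hatched overnight in M9, L1 larvae fed TOP10 capsules in S medium with compound, incubated 21 °C for 7 days; fluorescent objects gated by size and intensity at days 0, 3 and 7.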
# Sequence of Rap guanine nucleotide exchange factor 4 (Homo sapiens) (Q8WZA2 whole entry, looked up): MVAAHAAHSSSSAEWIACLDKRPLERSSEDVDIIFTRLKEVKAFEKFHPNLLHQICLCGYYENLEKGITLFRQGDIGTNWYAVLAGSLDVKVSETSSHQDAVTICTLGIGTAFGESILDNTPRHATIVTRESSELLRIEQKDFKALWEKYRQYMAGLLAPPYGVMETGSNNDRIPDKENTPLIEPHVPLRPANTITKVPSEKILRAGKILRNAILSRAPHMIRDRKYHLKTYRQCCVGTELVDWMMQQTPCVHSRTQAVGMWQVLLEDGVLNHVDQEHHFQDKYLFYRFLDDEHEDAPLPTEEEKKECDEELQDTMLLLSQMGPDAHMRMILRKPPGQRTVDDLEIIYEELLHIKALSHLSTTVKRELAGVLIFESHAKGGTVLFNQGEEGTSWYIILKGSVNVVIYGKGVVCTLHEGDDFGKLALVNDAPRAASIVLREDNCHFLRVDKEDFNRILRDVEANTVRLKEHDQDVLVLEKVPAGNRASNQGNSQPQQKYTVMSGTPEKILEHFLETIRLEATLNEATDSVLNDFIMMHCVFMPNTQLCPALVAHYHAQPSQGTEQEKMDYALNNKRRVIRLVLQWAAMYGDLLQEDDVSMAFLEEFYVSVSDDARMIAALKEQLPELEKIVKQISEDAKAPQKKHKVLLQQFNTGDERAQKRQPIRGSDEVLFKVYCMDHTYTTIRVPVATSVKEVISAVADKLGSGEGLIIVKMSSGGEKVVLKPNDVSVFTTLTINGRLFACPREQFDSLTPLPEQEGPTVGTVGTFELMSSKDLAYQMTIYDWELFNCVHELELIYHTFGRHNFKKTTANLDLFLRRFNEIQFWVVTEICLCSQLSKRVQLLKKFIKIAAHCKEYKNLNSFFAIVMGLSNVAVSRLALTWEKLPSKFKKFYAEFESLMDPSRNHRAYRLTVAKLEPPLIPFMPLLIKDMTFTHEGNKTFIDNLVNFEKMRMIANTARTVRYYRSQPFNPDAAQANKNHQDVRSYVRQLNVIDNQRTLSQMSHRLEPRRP
# Sequence of Rap guanine nucleotide exchange factor 3 (Homo sapiens) (O95398 whole entry, looked up): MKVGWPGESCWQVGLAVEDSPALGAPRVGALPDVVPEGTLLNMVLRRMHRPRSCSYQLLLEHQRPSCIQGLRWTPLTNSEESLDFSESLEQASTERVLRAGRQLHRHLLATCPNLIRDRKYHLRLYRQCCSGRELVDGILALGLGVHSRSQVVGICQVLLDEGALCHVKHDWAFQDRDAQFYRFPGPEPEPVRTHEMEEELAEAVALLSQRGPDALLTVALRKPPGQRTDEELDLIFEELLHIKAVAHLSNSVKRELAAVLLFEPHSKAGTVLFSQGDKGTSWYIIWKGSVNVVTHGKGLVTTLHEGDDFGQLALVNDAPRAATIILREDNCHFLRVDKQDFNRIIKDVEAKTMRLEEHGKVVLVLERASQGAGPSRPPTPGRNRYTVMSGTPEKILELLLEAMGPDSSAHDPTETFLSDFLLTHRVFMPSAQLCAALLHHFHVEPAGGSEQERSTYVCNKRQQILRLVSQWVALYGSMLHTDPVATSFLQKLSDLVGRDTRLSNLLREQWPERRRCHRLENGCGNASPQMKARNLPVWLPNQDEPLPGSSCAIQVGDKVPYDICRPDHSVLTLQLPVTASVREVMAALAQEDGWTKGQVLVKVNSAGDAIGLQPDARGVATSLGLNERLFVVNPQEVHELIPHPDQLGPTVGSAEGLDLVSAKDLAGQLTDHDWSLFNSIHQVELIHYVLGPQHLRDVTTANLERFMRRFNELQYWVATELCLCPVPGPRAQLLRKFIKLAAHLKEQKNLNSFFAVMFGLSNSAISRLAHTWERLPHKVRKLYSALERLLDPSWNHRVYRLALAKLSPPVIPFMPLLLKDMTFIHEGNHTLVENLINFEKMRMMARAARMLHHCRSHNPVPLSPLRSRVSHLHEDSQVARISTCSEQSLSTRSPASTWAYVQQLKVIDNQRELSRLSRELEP
smiles,measurement,setting,value
CC(C)[C@@H](C)/C=C/[C@@H](C)[C@H]1CC[C@H]2/C(=C/C=C3\C[C@@H](O)CC[C@@H]3C)CCC[C@]12C,outcome,[1],inactive
same,outcome,[2],inactive
same,outcome,[3],inactive
Cc1c(O)c(=O)ccn1C,outcome,[4],inactive
COc1ccc(/C=C/C(=O)O)cc1,outcome,[1],inactive
same,outcome,[2],inactive
same,outcome,[3],inactive
same,Potency,[5],inactive
CC/C=C\C/C=C\C/C=C\C/C=C\C/C=C\CCCC(=O)O,outcome,[6],inactive
CC/C=C\C/C=C\C/C=C\C/C=C\C/C=C\C/C=C\CCC(=O)O,outcome,[6],inactive
CC(=O)N=c1sc(S(N)(=O)=O)nn1C,outcome,[4],inactive
CC(C)c1nc(N(C)S(C)(=O)=O)nc(-c2ccc(F)cc2)c1/C=C/C(O)CC(O)CC(=O)O (stereo unspecified),outcome,[4],inactive
O=C1c2c(O)cccc2[C@H]([C@@H]2O[C@H](CO)[C@@H](O)[C@H](O)[C@H]2O)c2cc(CO)cc(O)c21,outcome,[4],inactive
CCOC(=O)Oc1c(OC)cc(C(=O)O[C@@H]2C[C@@H]3CN4CCc5c([nH]c6cc(OC)ccc56)[C@H]4C[C@@H]3[C@H](C(=O)OC)[C@H]2OC)cc1OC,outcome,[1],inactive
same,outcome,[2],inactive
same,outcome,[3],inactive
CSc1nc2cc(Oc3cccc(Cl)c3Cl)c(Cl)cc2[nH]1,outcome,[1],inactive
same,outcome,[2],inactive
same,outcome,[3],inactive
Oc1cccc(O)c1O,outcome,[6],inactive
O=C(Nc1ccc(O)cc1)c1ccccc1O,outcome,[4],inactive
CC1CC(OC(=O)C(O)c2ccccc2)CC(C)(C)C1 (stereo unspecified),outcome,[1],inactive
same,outcome,[2],inactive
same,outcome,[3],inactive
CC(C)=CCC/C(C)=C/C=C/C(C)=C/C=C/C(C)=C/C=C/C=C(C)/C=C/C=C(C)/C=C/C=C(\C)CCC=C(C)C,outcome,[4],inactive
same,outcome,[6],inactive
Nc1ncnc2c1ncn2[C@H]1CC[C@@H](CO)O1,outcome,[4],inactive
CC[C@H](CC[C@@H](C)[C@H]1CC[C@H]2[C@@H]3CC=C4C[C@@H](O)CC[C@]4(C)[C@H]3CC[C@]12C)C(C)C,Potency,[7],inactive
same,Potency,[8],inactive
same,outcome,[6],inactive
C=CC[C@@H]1/C=C(\C)C[C@H](C)C[C@H](OC)[C@H]2O[C@@](O)(C(=O)C(=O)N3CCCC[C@H]3C(=O)O[C@H](/C(C)=C/[C@@H]3CC[C@@H](O)[C@H](OC)C3)[C@H](C)[C@@H](O)CC1=O)[C@H](C)C[C@@H]2OC,outcome,[2],inactive
same,outcome,[3],inactive
same,outcome,[4],inactive
same,Potency,[9],3.65 µM (active)
CCCCCCCCCCCC(=O)OCC(O)CO (stereo unspecified),outcome,[6],inactive
CCN(CC)C(=S)S,outcome,[4],inactive
